Compounds with a hit are over-represented: about 2.6% of the library has one in this group of screens.
TROY signal inh – blocks TROY-dependent signaling in reporter cells | Q293 LMP1-TROYcd NF-kB luciferase reporter, 4 h | inhibition, % at 10 µM | hit rate 0.98% among 360,000 | AID 1347056;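 active means compounds whose plate-normalised and pattern-corrected inhibition of the luciferase reporter signal at the single screening dose is 50% or more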
CF NFkB block – inhibitors of cystic fibrosis induced NF-kB; KKLEB NF-kB-GFP reporter, PAF-induced, GFP fluorescence overnight; inhibition, % at 5 µM; hit rate 0.86% among 360,000; AID 588850;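 active means at least 50% inhibition at 5 µM, scaled per plate between neutral and stimulator controls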;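 further: PAF is a Pseudomonas aeruginosa culture filtrate used as stimulus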
KKLEB tox – CF airway cell cytotoxicity counter-screen; KKLEB CF airway cells viability, ATPlite luminescence, overnight; stronger effect = lower value; cells stimulated with P. aeruginosa culture filtrate; activity change (cytotoxicity), % at 5 µM; AID 602141; hit rate 0.36% among 360,000;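 active means corrected activity change at or below -50% at 5 µM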
LGR2 antag – blocks bursicon-induced cAMP signaling via Drosophila LGR2; HEK293 LGR2, CRE-luciferase, bursicon-stimulated, 4 h; inhibition, % at 9.99 µM; hit rate 0.35% among 380,000; AID 720647;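 active means drop in luminescence signal, shown as inhibition above about 50% in the replicate tests, limit read from the data, passing the limit was not always enough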;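 further: agonist challenge used bursicon conditioned medium at about half maximal strength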
TWEAK-Fn14 inh – TWEAK-Fn14 signaling inhibition | TWEAK-stimulated Fn14 reporter cells, luciferase luminescence, 8 h | hit rate 2% among 360,000 | inhibition, % at 10 µM | AID 1159606; in the data active means inhibition above about 50%
EWS-Fli inh – EWS/Fli transcriptional activity inhibition; A673 NR0B1-luciferase reporter, viability-normalised; inhibition, % at 12.6 µM; hit rate 0.67% among 350,000; AID 651661;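 active means mean inhibition of at least 50% after viability correction, with every replicate also passing that limit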;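 further: firefly luciferase signal divided by Alamar Blue viability fluorescence both relative to DMSO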
Hits are given with their value; . = inactive; ? = inconclusive; / = no result given.

SMILES	TROY signal inh	CF NFkB block	KKLEB tox	LGR2 antag	TWEAK-Fn14 inh	EWS-Fli inh
COc1cc2c(c(OC)c1OC)-c1ccc(O)cc1[C@@H](NC(C)=O)CC2	.	.	.	.	.	51
C[n+]1c(-c2ccccc2)c2cc(N)ccc2c2ccc(N)cc21	.	.	.	78.6	.	.
CC(=O)OC12COC1CC(O)C1(C)C(=O)C(O)C3=C(C)C(O)CC(O)(C(OC(=O)c4ccccc4)C21)C3(C)C (stereo not drawn)	.	.	.	.	.	73
CC(CCN1CC1)=NNC(=O)Nc1cccc2ccccc12	.	.	.	.	58.3	.
CC=Cc1ccc2n(c1=O)C[C@H]1[C@H](CO)[C@@H](C(=O)O)[C@@H]2N1S(=O)(=O)c1ccccc1C (mixture of isomers)	/	/	/	.	/	.
ClCCN(CCCl)c1ccc(-n2cnc3c(Cl)ncnc32)cc1	.	.	.	.	75	55
O=c1[nH]c(=O)n(-c2ccccc2F)c(O)c1/C=C1\C=Nc2ccccc21	.	.	.	.	54.2	.
COC(=O)[C@@H]1[C@@H](CO)[C@@H]2Cn3c(ccc(-c4ccccc4F)c3=O)[C@H]1N2Cc1ccccc1	/	/	/	.	/	.
N[C@@H](Cc1ccc(N(CCCl)CCCl)cc1)C(=O)O	.	.	.	.	.	.
CC(=O)O[C@@]12CO[C@@H]1C[C@@H](O)[C@@]1(C)C(=O)[C@H](O)C3=C(C)[C@@H](OC(=O)[C@H](O)[C@@H](NC(=O)c4ccccc4)c4ccccc4)C[C@@](O)([C@@H](OC(=O)c4ccccc4)C12)C3(C)C (stereo partly drawn)	.	.	.	/	.	55
O=C1NC(=O)C2(Cc3ccccc3N3CCCC32)C(=O)N1c1cccc(Cl)c1 (stereo not drawn)	.	.	.	/	.	/
CCCNC(=O)[C@@H]1[C@@H](CO)[C@@H]2Cn3c(cccc3=O)[C@@H]2N1CC	/	/	/	.	/	.
COc1ccc2[nH]c(C)c(CCNCc3cc(OC)c4c(c3)OCO4)c2c1	64	.	.	.	.	.
C[C@@H]1O[C@@H](O[C@H]2C[C@@H](O)[C@]3(CO)[C@H]4[C@H](O)C[C@]5(C)[C@@H](C6=CC(=O)OC6)CC[C@]5(O)[C@@H]4CC[C@]3(O)C2)[C@H](O)[C@H](O)[C@H]1O	.	91	.	/	85	/
CCOC(=O)c1cccc(-[n+]2c(-c3ccccc3)cc(-c3ccccc3)cc2-c2ccccc2)c1	.	.	.	.	.	.
Oc1cc(Cl)c(Cl)c(Cl)c1	55.2	.	.	.	.	.
COC(=O)[C@@H]1[C@@H](CO)[C@@H]2Cn3c(cccc3=O)[C@H]1N2C(=O)C1CC1	/	/	/	.	/	.
CCCCCCOc1ccc(CN2CCN(C)CC2)cc1	65	.	.	.	61	.
C/C=C/c1ccc([C@@H]2[C@H]3CN(C(=O)Cc4cccnc4)CCCCN3[C@H]2CO)cc1	/	/	/	.	/	.
Cc1c(NS(=O)(=O)c2ccccc2)ccc([N+](=O)[O-])c1Cl	59.5	.	.	.	.	.
CCOC(=O)[C@]12Cc3cc(Cl)ccc3[C@H]1N(Cc1ccccc1)C(=O)c1cc(OC)ccc12	.	/	/	?	52	.
COC1C(OC(=O)c2ccc(C)[nH]2)C(O)C(Oc2ccc3c(O)c(NC(=O)c4ccc(O)c(CC=C(C)C)c4)c(=O)oc3c2Cl)OC1(C)C (stereo not drawn)	55	.	.	.	.	.
O=C1C=C(N2CC2)c2ccccc2C1=O	.	60	.	.	.	.
CCOc1ccc(N2C(=O)/C(=C/c3ccco3)C(=O)NC2=S)cc1	.	.	.	/	57.0	/
Cc1ccc(-c2cc(-c3ccccc3)cc(-c3ccccc3)[n+]2-c2ccccc2)cc1	84	.	.	.	104	61
C/C=C(\C)C(=O)N[C@@H](c1ccccc1)[C@@H](O)C(=O)O[C@H]1C[C@@]2(O)[C@@H](OC(=O)c3ccccc3)C3[C@](C)(C(=O)[C@H](OC(C)=O)C(=C1C)C2(C)C)[C@H](O)C[C@H]1OC[C@@]31OC(C)=O (stereo partly drawn)	.	.	.	/	.	58
O=C1NC2C(O)C(O)C(O)C(O)C2c2cc3c(c(O)c21)OCO3 (stereo not drawn)	81	86	.	103	99	56
COC(=O)[C@@H]1[C@@H](CO)[C@@H]2Cn3c(ccc(-c4ccncc4)c3=O)[C@H]1N2CCc1ccccc1	/	/	/	.	/	.
CCN1CCC2(CC1)NC(CO)(CO)CO2	.	.	.	.	.	/
CC[C@H]1C=C(C(=O)N[C@@]2(C(=O)O)C[C@H]2CC)[C@H]2CCC(=O)[C@H]2C1	/	/	/	/	/	.
